Compound activity: PubChem, National Center for Advancing Translational Sciences (NCATS)
A selection: hits, their analogues and other compounds. The true share with any hit is near 19%.
DT40 TDP1 CPT: DT40-hTDP1 cell growth loss with CPT | chicken DT40 Tdp1-/-;hTDP1 cells + 20 nM CPT, ATP luminescence, 48 h | Potency, µM (titrated, usually from 46.2 µM), inactives show top-dose activity change, negative = growth inhibition, actives largely listed as inhibitors | actives 12% (n = 420,000); note: potency is the fitted concentration of half-maximal effect; % is set by controls: 0 for no effect and ±100 for the full control effect; nearly all actives have a fitted effect of over 55% in size
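Chicken DT40 Tdp1-/- cells stably complemented with human TDP1 were seeded at 400 cells/well in medium containing 20 nM camptothecin, exposed to pin-transferred compounds, and grown at 37 °C for at least 48 hr. Viability was read as ATP luminescence.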
IL-1B inflam inh: inflammasome signaling inhibition, IL-1 beta readout; THP-1 LPS/ATP IL-1B secretion, AlphaLISA, 16 h; stronger effect = lower value; activity change, % at 57.5 µM; actives 4.7% (n = 360,000); AID 743279; in the data active = activity change below about -50%; inconclusive = mostly about -30% to -49%; note: % is set by controls: 0 for no effect and ±100 for the full control effect
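Secreted IL-1B measured by AlphaLISA bead assay after 16 h compound exposure of THP-1 cells; compounds (final up to 57.5 uM) added 1 h before LPS (250 ng/mL) and ATP (1.25 mM) stimulation; lower signal means less secretion.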
HepG2 viability: counter-screen for TGF-b inhibitors: cytotoxicity in HepG2 cells; HepG2 CAGA-GFP viability, ATP luminescence, 18 h; actives 0.76% (n = 410,000); Potency, µM (series often up to 46.1 µM), for the others: at the highest dose activity change, negative = cytotoxicity, most hits filed as cytotoxic; note: potency is the fitted concentration of half-maximal effect
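HepG2 CAGA-GFP cells (1000/well, DMEM with 1% FBS) received compound, then TGF-beta at 500 pg/mL final, and were incubated 18 hours at 37 degrees C. Viability was read by CellTiter-Glo luminescence. Media-only wells were set as complete cell-killing and DMSO as no toxicity.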
TGFb inhibitor: inhibitors of TGF-b signaling | Potency, µM (highest dose often 46.1 µM), inactives show at the top dose activity, negative = inhibition, usual class: inhibitors | actives 1.2% (n = 410,000) | HepG2 CAGA-GFP TGF-b/SMAD3 reporter, GFP fluorescence, 18 h; TGF-beta stimulated, 500 pg/mL final; note: potency is the fitted concentration of half-maximal effect; % is set by controls: 0 for no effect and ±100 for the full control effect; nearly all actives have a fitted effect of over 65% in size
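TGF-beta reporter screen: HEPG2 CAGA-GFP, 1% FBS, 500 pg/mL TGF-beta final, 18 h; per-cell GFP summed per well; curves fitted and categorized by class.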
TDP1 block: TDP1 (human) enzyme inhibition | Q9NUW8 | recombinant TDP1, AlphaScreen DNA substrate cleavage | Potency, µM (highest dose often 130 µM), inactives show at the top dose activity change, negative = inhibition, actives largely listed as inhibitors | actives 0.28% (n = 350,000); note: potency is the fitted concentration of half-maximal effect; % is set by controls: 0 for no effect and ±100 for the full control effect; nearly all actives have a fitted effect of over 40% in size
Target sequence (Q9NUW8 whole entry, looked up): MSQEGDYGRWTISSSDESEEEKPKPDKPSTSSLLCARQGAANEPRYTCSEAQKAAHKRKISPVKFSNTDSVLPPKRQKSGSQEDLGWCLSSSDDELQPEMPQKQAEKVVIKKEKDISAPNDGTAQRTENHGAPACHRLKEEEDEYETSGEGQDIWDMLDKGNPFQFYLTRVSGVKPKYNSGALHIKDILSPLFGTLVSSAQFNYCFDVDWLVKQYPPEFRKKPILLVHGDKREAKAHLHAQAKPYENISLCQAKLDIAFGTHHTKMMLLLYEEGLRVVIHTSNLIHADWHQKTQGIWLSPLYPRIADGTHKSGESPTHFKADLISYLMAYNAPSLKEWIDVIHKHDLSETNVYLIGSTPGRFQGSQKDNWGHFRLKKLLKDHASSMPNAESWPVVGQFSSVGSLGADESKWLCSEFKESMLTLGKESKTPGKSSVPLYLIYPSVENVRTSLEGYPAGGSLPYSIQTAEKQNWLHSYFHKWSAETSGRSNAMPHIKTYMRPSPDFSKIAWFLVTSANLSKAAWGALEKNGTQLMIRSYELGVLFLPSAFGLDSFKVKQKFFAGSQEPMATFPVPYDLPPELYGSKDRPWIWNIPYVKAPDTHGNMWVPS
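Steps: enzyme plus compound, 15 min RT; add biotin/phosphotyrosine-FITC oligonucleotide (15 nM final), react 5 min; add donor/acceptor beads (10 ug/ml final), 10 min; read AlphaScreen. Tdp1 at 1 nM final.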
DT40 TDP1 no CPT: qHTS for Inhibitors of human tyrosyl-DNA phosphodiesterase 1 (TDP1): qHTS in cells in absence of CPT; Potency, µM (series often up to 46.2 µM), without a hit: at the highest dose activity change, negative = growth inhibition, hits mostly inhibitors; DT40 Tdp1-/- hTDP1 cells, no CPT, ATP luminescence, 48 h; actives 15% (n = 420,000); note: potency is the fitted concentration of half-maximal effect; % is set by controls: 0 for no effect and ±100 for the full control effect; nearly all actives have a fitted effect of over 55% in size
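Chicken DT40 Tdp1-/- cells complemented with human TDP1, screened without camptothecin (DMSO vehicle only), 400 cells/well. Compounds pin-transferred, cells incubated at 37 °C for at least 48 hr. Growth read as ATP-dependent luminescence (CellTiter-Glo, 30 min at RT).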
The depositor's hits bear a star; u = inconclusive; x = not tested or not shown; [ ] = dose if it differs, or a comment. Unless noted, calls come from the whole dose curve; as a rule, active = well fitted curve in the direction sought with a large enough effect; inconclusive = small, poorly fitted or top-dose-only effect, or another doubt; inactive = no such curve, though single readings can be large; an effect the other way counts as inactive or inconclusive.

SMILES | DT40 TDP1 CPT | IL-1B inflam inh | HepG2 viability | TGFb inhibitor | TDP1 block | DT40 TDP1 no CPT
CC(=O)OCc1cnc(C)c2oc(=O)c(C(=O)Nc3cccc(F)c3)cc12 | x | x | -0.6% | 32.4% | 1.2% | x
S=c1nc(-c2ccccc2)[nH]n1-c1ccccc1 | -19.9% | 6.5 | -7.8% | -3.6% | 2.0% | 23.1µM*
CCN(CC)c1ccc(/C=N/NC(=O)c2ccco2)cc1 | u | 30.0 | -10.9% | u | 4.5% | 3.26µM*
CCN1C(=O)/C(=C\c2cn(-c3ccccc3)nc2-c2cccnc2)SC1=S | 14.6µM* | 8.9 | 6.1% | 0.0% | 2.6% | u
CC(=O)c1c(C)oc2c(Cl)cc(NS(=O)(=O)c3ccc(Cl)cc3)cc12 | x | x | 8.1% | 14.6% | 2.8% | x
CC(=O)CCc1c(C)nc2ccc(C)cc2c1Cl | -7.9% | u | 6.9% | 3.9% | -1.2% | 5.17µM*
O=C(NCc1ccco1)c1c(F)c(F)c(F)c(C(=O)NCc2ccco2)c1F | 14.8% | -130.8* | -13.4% | -22.5% | 0.0% | 5.4%
CCCC1=[N+](CC(C)=O)CCn2c(C)ccc21 | 3.26µM* | -0.5 | 0.6% | 7.5% | 4.6% | 2.31µM*
CNC(=S)N(CCc1c(C)[nH]c2ccc(Cl)cc12)Cc1cccnc1 | -1.4% | u | -12.2% | -11.8% | x | u
COc1ccc2nc(N(Cc3cccnc3)C(=O)CCc3ccccc3)sc2c1 | -11.3% | x | -35.0% | u | 5.2% | -14.8%
Nc1c(C(=O)c2ccc(Br)cc2)oc2ccccc12 | 6.5% | 11.5 | -1.2% | -2.9% | -1.9% | 15.7%
COc1ccc(C2C(C#N)=C(N)N(c3cccnc3)C3=C2C(=O)CC(C)(C)C3)cc1OC (centres undefined) | 23.1µM* | 7.1 | 3.4% | -4.8% | 1.3% | u
CCCCCCC[n+]1ccc(/C=C/c2c(C)[nH]c3ccccc23)cc1 | 0.316µM* | x | -111.3% | 388.3% | x | 0.316µM*
CC(=O)c1c(C)[nH]c(C(=O)OCC(=O)c2ccc3c(c2)NC(=O)CO3)c1C | -25.6% | 0.0 | 2.4% | 0.7% | -2.8% | u
Cc1cc(C)c2oc(C(=O)Nc3c(C(=O)c4ccccc4)oc4ccccc34)cc(=O)c2c1 | 14.4% | x | 5.0% | 15.4% | 6.1% | -21.4%
CC(C)(C)N(Cc1ccccc1)C(=O)CN1C(=O)c2ccccc2S1(=O)=O | u | 1.6 | 1.8% | 6.9% | -3.5% | 20.6µM*
CS(=O)(=O)c1ccc(S(=O)CC(=O)OCc2ccccc2)c([N+](=O)[O-])c1 (centres undefined) | 0.231µM* | -163.5* | 7.08µM* | 4.47µM* | 5.5% | 0.326µM*
CCCN1C(=O)/C(=C/c2c(NCCCOC(C)C)nc3c(C)cccn3c2=O)SC1=S | -9.7% | 17.2 | -1.6% | 14.3% | 1.0% | u
CCc1ccccc1N(CC)C(=O)C(=O)Nc1ccc2nc3n(c(=O)c2c1)CCCCC3 | u | x | 1.0% | -0.4% | 0.0% | u
CCN(CC(=O)Nc1ccc(C)c(F)c1)CC(=O)NC(C)C | -1.2% | -3.8 | -14.9% | -24.4% | 1.3% | -25.8%
Cc1nn(C)cc1/C=N\NC(=O)c1csc2c1CCCC2 | u | -2.5 | -24.6% | -7.7% | 2.7% | u
CCN(C(=S)Nc1ccc(OC(F)F)cc1)C1CCCCC1 | -1.1% | u | 5.7% | 2.2% | -5.0% | -23.3%
COc1ccc(-c2cc3ccc(O)c(CN4CCCC4)c3oc2=O)cc1 | -6.1% | x | -6.2% | 28.0% | 2.7% | -27.4%
COc1ccc(NC(=O)CN(C)C(=O)c2cccc(S(=O)(=O)Nc3ccc(F)cc3)c2)cc1 | -19.0% | -10.0 | -19.2% | u | 0.3% | -16.4%
O=C(O)c1cccc(Nc2ccncc2[N+](=O)[O-])c1 | u | -6.8 | -15.1% | 3.0% | x | 18.4µM*
SMILES | DT40 TDP1 CPT | IL-1B inflam inh | HepG2 viability | TGFb inhibitor | TDP1 block | DT40 TDP1 no CPT
CCOCCN(C(=O)c1ccccc1Cl)c1cccc(C)c1C | 25.9µM* | x | -13.5% | u | 1.2% | u
Clc1ccc(OCc2nnc3n2N=C(c2ccc4c(c2)OCCO4)CS3)c(Cl)c1 | 9.2µM* | 4.3 | -39.2% | u | 7.8% | 11.6µM*
O=C(Nc1ccc(Cl)c(Cl)c1)Nc1nc(-c2ccccc2)cs1 | 11.6µM* | -17.8 | -40.6% | u | 2.7% | 13µM*
Cc1cc(C(=O)Nc2cc(S(C)(=O)=O)ccc2Cl)c(C)o1 | 23.9% | 4.7 | -5.2% | 20.3% | -5.7% | -1.0%
CCCc1c(-c2cccc(Cl)c2)ncn1Cc1cccc(-c2ccccc2)c1 | 20.6µM* | -6.4 | x | x | x | 18.4µM*
C[C@H](NC(=O)OC(C)(C)C)C(=O)c1ccco1 | -1.5% | x | 13.0% | 6.7% | x | -3.7%
Cc1noc(C)c1S(=O)(=O)N1CCc2nc(-c3ccccc3)c3c(c2C1)CO[C@@H](C)C3 | x | x | x | x | 10.7%[12.3 µM] | x
COc1ccc(CC2(CO)CCN(Cc3nc(C(C)C)cs3)CC2)cc1 | 15.0% | 14.2 | -4.1% | -4.2% | 6.0% | u
Cc1ccc(S(=O)(=O)N(C)CC(=O)N2CC(C)OC(C)C2)cc1 (centres undefined) | -11.4% | 23.1 | 7.5% | -9.8% | 2.8% | 9.6%
COc1ccc(NC(=O)CCC(=O)c2cccs2)cc1S(=O)(=O)Nc1ccc(Cl)cc1 | -18.2% | x | -1.8% | -8.3% | 8.1% | -0.1%
COc1cc(/C=C/C(=O)O)ccc1O | 10.2% | -17.6 | -5.4% | -3.1% | 6.8%[56.1 µM] | -2.4%
CCOC(=O)C1=C(C)NC(C)=C(C(=O)OCC)C1C(=O)OCC(=O)NCc1ccco1 | -55.3% | 28.8 | 8.3% | 2.1% | 1.1% | 20.6µM*
CCOC(=O)[C@]12CCC=C1N(Cc1cccc3ccccc13)C(=O)[C@H](CC(=O)NCc1cccs1)C2 | u | -68.9* | x | x | x | u
O=C(c1cnccn1)N1CCC2(CC1)CCN(c1ccccc1)CC2 | 17.8% | x | x | x | x | u
NCCC[C@@H](CC(=O)N[C@@H]1CCNC[C@H]1C(=O)N[C@H](CC(=O)N[C@@H](CCC(=O)O)CC(=O)O)Cc1c[nH]c2ccccc12)NC(=O)C[C@H](Cc1ccccc1)NC(=O)[C@@H]1CNCC[C@H]1N | x | x | x | x | 3.1% | x
